# Assay results reported in PubChem BioAssay AID463173 (ICCB-Longwood Screening Facility, Harvard Medical School, 2010).
# Hit rate of the full screen: of about 52,000 compounds, about 4,300 (8.3%) were called active. The sample holds actives, similar compounds and a random draw of the others, so the mix is not that of the screen. Values without a mark were called inactive. No stated cut-off is given here; in the data, active means survival mostly below about 52% (no sharp cut-off); inactive means mostly above about 56%.
# Test system: DeltatarO mutant
# Assay: growth inhibition of S. aureus wild type versus tarO mutant, primary screen, teichoic acid synthesis inhibitors, RN4220, OD600 (AID 463173)
# Details: OD600, 18 h, stronger effect = lower value, screened at 18.75 µg/mL (by protocol)
row,SMILES,survival
1,CCOC(=O)c1c(NC(=O)c2ccc(S(=O)(=O)N(CC)CC)cc2)sc2c1CCCCC2,72%
2,COC(=O)c1ccc(NC(=O)CN2CCCN(Cc3ccc(Cl)cc3)S2(=O)=O)cc1,94%
3,O=C(NCc1ccccc1)c1ccc2oc(=O)n(Cc3ccccc3)c2c1,72%
4,COc1ccccc1C(=O)Nc1ccc(C(=O)OCc2cc(=O)n3ccsc3n2)cc1,96%
5,Fc1ccc(NCc2nnc3n2CCCCC3)cc1Cl,102%
6,Cc1cccc(N(C)c2nc3ccccc3c3nnc(C)n23)c1,118%
7,CSc1nc(C)cc(Nc2cccc(C(=O)O)c2)n1,63%
8,Cc1ccc(-n2c(=O)c3c4c(sc3n(CC(=O)Nc3cccc(Cl)c3)c2=O)CCCCC4)cc1C,105% (active)
9,CCCOc1cccc(C2c3c(oc4cc(C)c(C)cc4c3=O)C(=O)N2CCCN2CCOCC2)c1 (stereo unspecified),64%
10,COc1cccc(NC(=O)Cn2cc(C(=O)C3CCCCC3)c3ccccc32)c1,79%
11,Cc1ccc(Nc2nc3ccc(C)cc3nc2-n2nc(C)cc2C)c(C)c1,81%
12,Cc1ccccc1-c1nnc(SCC(=O)N(C)C2CCCCC2)o1,67%
13,Cn1c(=O)c2c(-c3ccc(Cl)cc3)n(Cc3ccc(Cl)cc3)cc2n(C)c1=O,56%
14,COc1ccc(S(=O)(=O)c2c(SC)nn(CC(=O)Nc3ccc(C)c(Cl)c3)c2N)cc1,83%
15,N#Cc1ccccc1NC(=O)CSc1ncn[nH]1,164%
16,COc1ccc(S(=O)(=O)Nc2cccc(-c3ccc(N4CCOCC4)nn3)c2)cc1F,88%
17,Cc1c(NC(=O)C(C)(C)Oc2ccc(Cl)cc2)cccc1-c1nc2ccccc2o1,2% (active)
18,CCCN(CCC)C(=O)Cn1c(=O)n(-c2ccc(CC)cc2)c(=O)c2c3c(sc21)CCC3,110%
19,CCCCN(C)CCNC(=O)c1ccc2c(=O)n(CCc3ccccc3)c(=O)[nH]c2c1,77%
20,NS(=O)(=O)c1ccc(NC(=O)c2ccc3c(c2)CCN3S(=O)(=O)c2ccccc2)cc1,43% (active)
21,COc1ccc(CCNC(=O)c2ccc3c(c2)CCN3S(C)(=O)=O)cc1,82%
22,CN(C)S(=O)(=O)c1ccc(C(=O)Nc2c(C(=O)Nc3ccc(F)cc3)oc3ccccc23)cc1,73%
23,N#CCCn1c(=O)n(CCC#N)c(=O)n(CCC#N)c1=O,79%

row,SMILES,survival
1,O=S(=O)(c1ccc2nc(Nc3ccc(Br)cc3F)ccc2c1)N1CCCC1,117%
2,Cc1cc(N2CCN(c3cccc(C)c3C)CC2)n2nc(C)c(-c3ccc(Cl)cc3)c2n1,87%
3,CCOCCCN1C(=O)CN(C2CCCCCC2)C(=O)C1c1ccc(OCC)c(OC)c1 (stereo unspecified),122%
4,COc1cccc(OCc2nc3ccccc3n2CCOc2cccc(C)c2)c1,44% (active)
5,Cc1cc(NC(=O)Nc2csc3c2CCCC3)ccc1Br,44%
6,Cc1cccc(-c2nn3c(=O)cc(CN4CCN(C(=O)c5ccccc5Br)CC4)nc3s2)c1,100%
7,Cc1ccc(NC(=O)c2cc(S(=O)(=O)NCCc3ccc(Cl)cc3)ccc2F)cc1,80%
8,OC1(c2ccccc2)CCN(Cc2ccccc2)CC1,73%
9,O=C(Nc1ccc(O)c(-c2nc3ccccc3o2)c1)c1sc2ccccc2c1Cl,105%
10,Cc1ccc(NC(=O)N(Cc2c[nH]c3ccccc23)C2CCCCCC2)cc1C,56%
11,COc1ccccc1CNc1nc(-c2ccco2)nn1S(C)(=O)=O,70%
12,O=C(CSc1nc(=O)n(Cc2ccncc2)c2c1CCC2)Nc1ccc(F)cc1F,78%
13,O=C(c1cc(-c2ccc(Br)cc2)n[nH]1)N1CCN(S(=O)(=O)c2ccc(Br)cc2)CC1,79%
14,CCOc1ccccc1NS(=O)(=O)c1cnc(N)nc1,-1% (active)
15,Cc1ccccc1OCc1nc2ccccc2n1Cc1ccccc1Cl,0% (active)
16,COc1ccc(Cn2c(SCc3ccc(C(=O)NCc4cccs4)cc3)nc3cccnc32)cc1,63%
17,COc1ccccc1C(=O)NCC(c1ccc(N(C)C)cc1)N1CCc2ccccc21 (stereo unspecified),46% (active)
18,Cc1ccc(C)c(CSc2cn(CCNC(=O)c3cccs3)c3ccccc23)c1,71%
19,Cc1ccc(Cl)cc1Nc1nn2c(=O)c3ccc(C(=O)NC(C)c4ccccc4)cc3nc2s1 (stereo unspecified),105%
20,COc1ccc2[nH]c(=O)c(CN(CCO)S(=O)(=O)c3ccc(Cl)c(C(F)(F)F)c3)cc2c1,98%
21,COc1ccc(CCNC(=O)CCn2c(=O)c3ccccc3n(Cc3ccccc3F)c2=O)cc1OC,93% (active)
22,COc1ccc(CNC(=O)CCCc2nnc3n(CCC(C)C)c(=O)c4sccc4n23)cc1,93%
23,Cc1ccc(OCc2ccc(-c3nc(C#N)c(N4CCC(C)CC4)o3)o2)cc1,58%

row,SMILES,survival
1,CCCN(C(=O)c1cc2c(Cl)nc3ccccc3c2s1)c1cccc(C)c1,31% (active)
2,O=c1oc2ccccc2cc1-c1cn2cc(Cc3ccccc3F)sc2n1,49% (active)
3,Cc1ccc(-c2noc(-c3ccc(N4CCN(C)CC4)c([N+](=O)[O-])c3)n2)cc1,85%
4,O=C(Nc1nc2c(F)cc(F)cc2s1)c1ccc(S(=O)(=O)N2CCc3ccccc32)cc1,115%
5,Cc1cc(N2CCCCC2)nc2ccc(NC(=O)c3cccc(F)c3)cc12,83%
6,Cc1ccc(C)c(NC(c2ccccc2)c2nnc(-c3ccccc3F)o2)c1 (stereo unspecified),4% (active)
7,COc1cc(C(=O)Nc2cc(C)ccc2OCc2cc(=O)n3c(C)csc3n2)cc(OC)c1OC,58%
8,COc1ccc(NC(=O)CSc2nncn3c2cc2occc23)c(OC)c1,69%
9,COc1ccc(-n2ncc(C(=O)N3CCN(C(=O)c4ccco4)CC3)c2C2CCN(C(=O)OC(C)(C)C)CC2)cc1,86%
10,Cc1ccc(C)c(N2CCN(C(=O)c3cc4c(=O)n(Cc5cccnc5)ccc4nc3C)CC2)c1,46% (active)
11,COc1ccc(S(=O)(=O)NNC(N)=S)cc1,100%
12,CN(C)c1cccc(C(=O)N2CCC(c3ccncc3)CC2)c1,88%
13,COc1ccc(CCN2C(=O)CN(C3CCCCCC3)C(=O)C2c2ccc(OC(C)C)c(OC)c2)cc1OC (stereo unspecified),89%
14,CCOc1ccc(NC(=O)CC2C(=O)N(c3ccccc3)C(=O)N2Cc2ccc3c(c2)OCO3)cc1 (stereo unspecified),79%
15,Cc1ccc(CN2CCSc3ccc(C(=O)N4CCN(c5ccccc5)CC4)cc32)cc1,63%
16,O=S(=O)(NCc1ccc(F)cc1)c1ccc2[nH]c3c(c2c1)CCCCC3,61%
17,COc1ccccc1NC(=O)CSC1=Nc2ccccc2C2=NC(CC(=O)NCc3ccccc3)C(=O)N12 (stereo unspecified),71%
18,COc1cc(NS(=O)(=O)c2cc(Br)cc3c2N(C(C)=O)C(C)C3)cc(OC)c1 (stereo unspecified),20% (active)
19,CC(=O)N1CCCc2cc(S(=O)(=O)N3CCC(C(=O)NC4CCCCC4)CC3)ccc21,94%
20,COc1ccc(S(=O)(=O)N(CC(=O)NCCc2ccccc2)c2ccc(Cl)cc2)cc1,83%
21,CC(=O)c1ccc(OC(=O)c2c(-c3ccccc3Cl)noc2C)cc1,94%
22,Cc1cc(Br)ccc1NC(=O)C(NS(=O)(=O)c1cccs1)c1ccccc1 (stereo unspecified),31% (active)
23,CC(C)(C)c1ccc(Cn2c(=N)n(CC(O)c3ccco3)c3ccccc32)cc1 (stereo unspecified),5% (active)

row,SMILES,survival
1,COc1ccccc1NC(=O)c1ccc(COc2ccc(C)c(C)c2)o1,1% (active)
2,CCOc1ccc(-n2c(CC)nc3c(cnn3-c3ccc(Cl)cc3)c2=O)cc1,46%
3,O=C(c1ccc(F)cc1)c1cn(Cc2ccccc2F)c2cc3c(cc2c1=O)OCCO3,83%
4,Cc1ccc(C)c(N2CCN(C(=O)C3CCN(Cc4nc(-c5cccc(Cl)c5)oc4C)CC3)CC2)c1,47%
5,CCOC(=O)c1[nH]c2ccccc2c1NC(=O)c1ccccc1OC,51% (active)
6,CCOC(=O)c1ccccc1NC(=O)CN1C(=O)CC(c2ccccc2)Sc2ccccc21 (stereo unspecified),92%
7,CCOC(=O)C(=O)Nc1c(C(=O)Nc2cccc(F)c2)oc2ccccc12,97%
8,COc1cc(-c2nc3n(n2)C(c2ccc(F)cc2)C(C(N)=O)=C(C)N3)cc(OC)c1OC (stereo unspecified),91%
9,Cc1cc(C(=O)Nc2ccc(-n3c(C)nc4ccccc4c3=O)cc2)ccc1[N+](=O)[O-],131%
10,O=C(Nc1ccccc1)C1CCN(C(=O)c2cccs2)CC1,67% (active)
11,Cc1ccc(-c2nc3n(n2)C(=O)CC(c2ccc(C)cc2)S3)cc1 (stereo unspecified),90%
12,CCN1CCN(c2oc(-c3ccc(COc4ccc(OC)cc4)o3)nc2C#N)CC1,49% (active)
13,CCC(Oc1ccccc1)C(=O)Nc1nnc(S(=O)(=O)N(CC)CC)s1 (stereo unspecified),104%
14,Cc1ccccc1S(=O)(=O)Cc1ccc(C(=O)NCCc2ccccc2)o1,76%
15,Cc1nc(N2CCOCC2)c2c(C(=O)N3CCN(c4ccc(Cl)cc4)CC3)c(C)oc2n1,92%
16,COc1ccc(NC(=O)CSCc2cc(=O)c3cc(C)ccc3[nH]2)cc1,68%
17,COc1ccccc1C(=O)Nc1cc2c(cc1N1CCCC1)n(C)c(=O)c(=O)n2C,89%
18,Cc1ccc2nc(NCc3ccccc3Cl)c3nnnn3c2c1,91%
19,O=C(Nc1cccc(C(F)(F)F)c1)c1cccs1,95%
20,Cc1ccc(NC(=O)CCNS(=O)(=O)c2ccc3c(c2)CCCC(=O)N3)cc1,77%
21,CCN(CC)S(=O)(=O)c1ccc(OC)c(-n2cnnn2)c1,65%
22,COc1ccc2oc(=O)c(-c3nc(-c4ccc(C)c(C)c4)cs3)cc2c1,91%
